Source: PubChem BioAssay (NCATS)
Results filed as inconclusive are left out. Entries that show only a call come without a potency. Unmarked numbers belong to inactive results. Calls of active or inactive are those of the source. Calls come from the whole dose curve; as a rule, active = well fitted curve in the direction sought with a large enough effect; inconclusive = small, poorly fitted or top-dose-only effect, or another doubt; inactive = no such curve, though single readings can be large; an effect the other way counts as inactive or inconclusive.

Columns and labels:
[1] = biological target: Rap guanine nucleotide exchange factor 3 (Homo sapiens) (UniProt O95398); assay: Confirmatory qHTS for agonist of cAMP-regulated guanine nucleotide exchange factor 3 (EPAC1) (AID 1645881);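 note: EPAC1 catalysed release of BODIPY-GDP from Rap1B seen as fluorescence loss; nearly all actives have a fitted effect of over 75% in size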
[2] = biological target: Rap guanine nucleotide exchange factor 4 (Homo sapiens) (UniProt Q8WZA2); assay: Confirmatory qHTS for agonist of cAMP-regulated guanine nucleotide exchange factor 4 (EPAC2) (AID 1645884);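 note: nucleotide exchange releases bodipy-GDP from Rap1 and this lowers its fluorescence; nearly all actives have a fitted effect of over 65% in size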
[3] = biological target: Rap guanine nucleotide exchange factor 4 (Homo sapiens) (UniProt Q8WZA2); assay: Confirmatory qHTS for antagonist of cAMP-regulated guanine nucleotide exchange factor 4 (EPAC2) (AID 1645885); note: nearly all actives have a fitted effect of over 25% in size; note: potency is the fitted concentration of half-maximal effect
[4] = biological target: Rap guanine nucleotide exchange factor 3 (Homo sapiens) (UniProt O95398); assay: Counterscreen qHTS for agonist of cAMP-regulated guanine nucleotide exchange factor 3 (EPAC1) (AID 1645889); note: nearly all actives have a fitted effect of over 40% in size; note: potency is the fitted concentration of half-maximal effect
Procedure, shortened: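 Rap1B–BODIPY-GDP (250 nM) with 50 uM GDP; compounds pin-transferred to 9.74 nM–152 uM final (activator) or from 7.32 nM upwards (inhibitor). Fluorescence Ex/Em 480/540 nm read at 5 and 30 min, then after adding cAMP or buffer, at room temperature.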

Chain of Rap guanine nucleotide exchange factor 3 (Homo sapiens) (O95398 whole entry, looked up): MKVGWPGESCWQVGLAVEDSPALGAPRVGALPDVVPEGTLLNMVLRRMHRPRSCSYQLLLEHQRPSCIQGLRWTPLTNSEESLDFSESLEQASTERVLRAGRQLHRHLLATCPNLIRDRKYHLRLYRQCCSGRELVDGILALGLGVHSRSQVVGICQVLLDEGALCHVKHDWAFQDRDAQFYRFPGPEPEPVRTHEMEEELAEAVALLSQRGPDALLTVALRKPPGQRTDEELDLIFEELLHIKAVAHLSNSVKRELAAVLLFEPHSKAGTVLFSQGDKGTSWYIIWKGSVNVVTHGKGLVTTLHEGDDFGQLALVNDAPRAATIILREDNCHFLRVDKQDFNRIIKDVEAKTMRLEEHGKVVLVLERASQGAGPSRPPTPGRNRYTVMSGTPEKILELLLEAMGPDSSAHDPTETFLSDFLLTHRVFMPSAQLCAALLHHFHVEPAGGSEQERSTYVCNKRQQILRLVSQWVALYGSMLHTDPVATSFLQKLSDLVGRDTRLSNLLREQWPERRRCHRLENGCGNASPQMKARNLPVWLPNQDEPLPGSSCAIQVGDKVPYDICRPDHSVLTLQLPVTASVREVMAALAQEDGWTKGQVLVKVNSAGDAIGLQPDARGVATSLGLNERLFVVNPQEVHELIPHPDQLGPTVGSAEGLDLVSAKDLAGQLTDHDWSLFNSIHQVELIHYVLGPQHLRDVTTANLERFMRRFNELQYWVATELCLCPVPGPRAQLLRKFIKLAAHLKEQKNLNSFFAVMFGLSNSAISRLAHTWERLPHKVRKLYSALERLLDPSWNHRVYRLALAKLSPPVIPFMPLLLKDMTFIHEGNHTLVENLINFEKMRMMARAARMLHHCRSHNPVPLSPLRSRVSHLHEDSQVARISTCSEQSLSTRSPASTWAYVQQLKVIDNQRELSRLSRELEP
Chain of Rap guanine nucleotide exchange factor 4 (Homo sapiens) (Q8WZA2 whole entry, looked up): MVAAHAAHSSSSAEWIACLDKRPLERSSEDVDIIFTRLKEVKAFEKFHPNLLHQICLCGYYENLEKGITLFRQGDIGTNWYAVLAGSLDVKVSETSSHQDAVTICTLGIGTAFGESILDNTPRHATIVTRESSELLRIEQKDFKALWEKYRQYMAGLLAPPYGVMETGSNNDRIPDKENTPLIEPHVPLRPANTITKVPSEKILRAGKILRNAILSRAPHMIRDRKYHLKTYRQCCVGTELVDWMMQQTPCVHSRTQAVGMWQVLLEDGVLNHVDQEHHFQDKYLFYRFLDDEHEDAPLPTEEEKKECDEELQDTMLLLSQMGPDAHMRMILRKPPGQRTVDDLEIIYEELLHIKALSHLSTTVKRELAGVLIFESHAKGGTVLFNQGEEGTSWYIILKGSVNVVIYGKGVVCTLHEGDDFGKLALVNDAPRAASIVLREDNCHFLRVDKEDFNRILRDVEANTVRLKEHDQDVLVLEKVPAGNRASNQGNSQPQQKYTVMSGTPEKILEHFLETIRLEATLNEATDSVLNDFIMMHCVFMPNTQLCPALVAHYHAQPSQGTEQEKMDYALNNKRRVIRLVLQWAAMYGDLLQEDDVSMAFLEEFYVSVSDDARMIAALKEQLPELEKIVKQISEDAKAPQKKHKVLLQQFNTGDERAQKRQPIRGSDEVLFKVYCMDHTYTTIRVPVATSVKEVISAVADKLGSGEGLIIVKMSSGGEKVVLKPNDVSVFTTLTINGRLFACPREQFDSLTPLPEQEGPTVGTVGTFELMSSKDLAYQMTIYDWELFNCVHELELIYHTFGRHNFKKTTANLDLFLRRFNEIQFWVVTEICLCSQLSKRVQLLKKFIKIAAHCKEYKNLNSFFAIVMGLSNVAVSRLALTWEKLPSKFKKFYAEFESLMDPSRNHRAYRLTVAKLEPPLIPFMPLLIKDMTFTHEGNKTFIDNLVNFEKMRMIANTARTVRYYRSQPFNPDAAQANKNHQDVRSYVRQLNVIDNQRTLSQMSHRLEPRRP

SMILES | Potency [1] | Potency [2] | Potency [3] | Potency [4] | activation [2] | activation [4]
COCOCCn1cc(CN2CCS(=O)(=O)N(Cc3ccc(-c4ccc(F)cc4)cc3)C(CC(C)C)C2=O)nn1 (centres undefined) | inactive | inactive | 8.49 µM (active) | inactive | – | –
CCC(NC(=O)c1ccccc1NC(=O)c1ccco1)C(=O)NNC(=O)c1ccc(OC)cc1 (centres undefined) | inactive | – | inactive | – | 0.808% [at 17.1 µM, percent relative to cAMP agonist control] | 9.27% [at 30.8 µM]
Cc1ccc(N=Cc2cc3c(cc2[N+](=O)[O-])OCO3)cc1[N+](=O)[O-] | inactive | – | inactive | – | -8.35% [at 17.1 µM, percent relative to cAMP agonist control] | -2.33% [at 30.8 µM]
CC1CCCN(c2nc3ccccc3nc2C(C#N)S(=O)(=O)c2ccccc2)C1 (centres undefined) | inactive | inactive | inactive | 22.4 µM (active) | – | –
CC1=CCC[C@@H]2[C@@](C)(CC/C(C)=C/C(=O)O)[C@H](C)CC[C@@]12C | inactive | – | inactive | – | 7.29% [at 17.1 µM, percent relative to cAMP agonist control] | 10.7% [at 30.8 µM]
CCCn1c(/C=C/c2ccco2)nc2ccccc21 | inactive | – | inactive | – | -2.96% [at 17.1 µM, percent relative to cAMP agonist control] | 26.1% [at 30.8 µM]
CCCCC[C@H](C)N1C[C@@H](COCc2ccccc2)Oc2cc(N3CC[C@H](O)C3)ccc2S1(=O)=O | inactive | inactive | 19 µM (active) | inactive | – | –
CCC/C=C/c1ccc(CN2C(CC(C)C)C(=O)N(Cc3cn(Cc4ccco4)nn3)CCS2(=O)=O)cc1 (centres undefined) | inactive | inactive | inactive | inactive | – | –
CCCCOC(=O)C1=C(C)Nc2nnnn2C1c1ccccc1Cl (centres undefined) | inactive | inactive | inactive | inactive | – | –
CC(C)CCNC(=O)c1onc(CSc2ccccn2)c1C(=O)NCCC(C)C | inactive | inactive | inactive | inactive | – | –
O=C(CSc1nnc(-c2cccs2)n1Cc1ccco1)Nc1ccc2c(c1)OCO2 | inactive | inactive | inactive | inactive | – | –
CC(C)CCOP(=O)(c1ccc(N(C)C)cc1)C(O)c1ccc(Cl)cc1Cl (centres undefined) | inactive | inactive | 19 µM (active) | inactive | – | –
O=C(Nc1ccccc1N1CCCCC1)c1cnccn1 | inactive | – | inactive | – | 0% [at 17.1 µM, percent relative to cAMP agonist control] | 21.6% [at 30.8 µM]
CN(CC(=O)Nc1ccc(F)cc1)C(=O)COC(=O)C1CCN(c2ccc(C(F)(F)F)cn2)CC1 | inactive | inactive | inactive | inactive | – | –
OC(c1ccccc1)(c1nc(-c2cccc(C(F)(F)F)c2)cs1)C(F)(F)F (centres undefined) | inactive | inactive | inactive | inactive | – | –
CCC(C)(C)c1ccc(OCC(=O)N(C)C)c(C(C)(C)CC)c1 | inactive | inactive | 67.5 µM (active) | inactive | – | –
Cc1cc(-c2ccc(/C=N/n3cnnc3)o2)ccc1Cl | inactive | inactive | inactive | inactive | – | –
CC(C)CCOP(=O)(c1ccc(N(C)C)cc1)C(O)c1c(Cl)cccc1Cl (centres undefined) | inactive | – | inactive | – | 13.3% [at 17.1 µM, percent relative to cAMP agonist control] | 2.73% [at 30.8 µM]
NC(CSC(c1ccccc1)(c1ccccc1)c1cccc2ccccc12)C(=O)O (centres undefined) | inactive | – | inactive | – | -1.78% [at 17.1 µM, percent relative to cAMP agonist control] | 5.6% [at 30.8 µM]
Cc1cc(C)c(OCC(=O)N(Cc2ccco2)Cc2ccco2)c(C)c1 | inactive | inactive | inactive | inactive | – | –
COC(=O)c1ccccc1NC(=S)NC(=O)c1ccc(C)cc1 | inactive | – | inactive | – | 2.96% [at 17.1 µM, percent relative to cAMP agonist control] | 7.2% [at 30.8 µM]
COc1ccc2[nH]cc(S(=O)(=O)c3ccc(C)cc3)c2c1 | inactive | inactive | 21.3 µM (active) | inactive | – | –
CC1Sc2ccc(C#N)cc2N(Cc2cccc(C(F)(F)F)c2)C1=O (centres undefined) | inactive | inactive | inactive | inactive | – | –
O=C(O)CCCC(=O)N1CCN(c2nc(-c3ccccc3Cl)c3cc(Br)ccc3n2)CC1 | inactive | inactive | 13.5 µM (active) | inactive | – | –
CCCc1nc2ccc(C(=O)OC)cn2c1Cc1ccccc1C(F)(F)F | inactive | inactive | 30.1 µM (active) | inactive | – | –
Nc1cc(OC(=O)c2cccs2)nn1S(=O)(=O)c1ccc(F)cc1 | inactive | inactive | 84.9 µM (active) | inactive | – | –
